Source: PubChem (National Center for Advancing Translational Sciences (NCATS))
Sm TGR inh: qHTS Assay for the Inhibitors of Schistosoma Mansoni Peroxiredoxins; AID 485364, 2010; Potency, µM (doses to about 114 µM), for inactives: at the highest dose activity change, negative = inhibition, actives largely listed as inhibitors; actives 3% (n = 360,000); purified TGR, DTNB reduction, TNB absorbance 405 nm; Schistosoma mansoni thioredoxin glutathione reductase (TGR), Q962Y6; note: nearly all actives have a fitted effect of over 60% in size
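TGR 20 nM + NADPH 100 uM (dispensed conc.), cpd preinc 15 min RT; start with NADPH (500 uM addition) then DTNB (15 mM addition). Kinetic TNB absorbance, 405 nm filter. Four-parameter Hill fit across titration.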
RE007 growth inh: qHTS Assay for Inhibitors of the HIV-1 protein Vpr | S. pombe RE007 Vpr strain, BacTiter-Glo ATP luminescence, 24 h | Potency, µM (highest dose often 92.2 µM), for the others: top-dose activity change, negative = less growth, hits mostly inhibitors | actives 0.21% (n = 360,000) | AID 651644, 2012; active = well fitted falling curve with a large enough effect; inconclusive = small, poorly fitted or top-dose-only effect; inactive = no such curve, though single readings can be large or run the other way; note: nearly all actives have a fitted effect of over 50% in size
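Fission yeast RE007 carrying one integrated HIV-1 vpr copy, seeded at OD 0.01 in PMG+AL medium with 23 nL pinned compound. Grown 24 h at 30 degrees; viability read by BacTiter-Glo luminescence after 5 min.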
LmPK inhibitor: qHTS Assay for Inhibitors of Leishmania Mexicana Pyruvate Kinase (LmPK); purified LmPK, Kinase-Glo ATP luminescence, 1 h; Potency, µM (highest dose often 57.5 µM), for inactives: top-dose activity change, negative = inhibition, usual class: inhibitors; actives 0.37% (n = 290,000); AID 1721, 2009; Q27686
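In 50 mM imidazole pH 7.2 with 7 mM MgCl2, LmPK (0.1 nM) turned over PEP (0.5 mM) and ADP (0.1 mM) for 1 h at room temperature. Luciferase read-out of ATP.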
FBPA Giardia inh: qHTS Assay for Inhibitors of Fructose-1,6-bisphosphate Aldolase from Giardia Lamblia; purified Giardia FBPA; actives 0.71% (n = 290,000); A8B2U2; Potency, µM (titrated, usually from 59.6 µM), for inactives: at the top dose activity, negative = inhibition, most hits filed as inhibitors; note: nearly all actives have a fitted effect of over 55% in size
Target sequence (A8B2U2 whole entry, looked up): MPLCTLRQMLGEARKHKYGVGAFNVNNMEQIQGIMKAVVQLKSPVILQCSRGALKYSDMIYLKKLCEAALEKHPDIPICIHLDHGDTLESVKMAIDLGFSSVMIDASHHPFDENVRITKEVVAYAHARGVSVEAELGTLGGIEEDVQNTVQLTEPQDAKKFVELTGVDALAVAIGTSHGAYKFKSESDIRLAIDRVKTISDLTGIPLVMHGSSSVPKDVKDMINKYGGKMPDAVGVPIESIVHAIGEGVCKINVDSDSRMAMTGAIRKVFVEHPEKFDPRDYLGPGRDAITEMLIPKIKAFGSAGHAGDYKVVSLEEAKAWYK
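40 nM FBPA preincubated 10 min at RT with compound (up to 57.5 uM final), then substrate plus GAPDH/TPI/NAD/arsenate coupling and diaphorase/resazurin added. Fluorescence read after 20 min at RT, 525/598 nm.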
TbPYK inhibitor: qHTS of Trypanosoma Brucei Inhibitors. TbPYK enzyme, Kinase-Glo Plus ATP luminescence, 45 min. actives 0.12% (n = 410,000). Potency, µM (doses to about 76.8 µM), for the others: at the highest dose activity, negative = inhibition, hits mostly inhibitors. AID 624173, 2012; note: nearly all actives have a fitted effect of over 50% in size
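Luminescence from Kinase-Glo Plus, added after a 45-minute room-temperature reaction, served as the end-point read-out. The enzyme and substrate were preincubated with compound before ADP (130 uM final) initiated turnover. Concentration-effect curves came from normalized qHTS data.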
* marks the source's active call; other numbers are inactive results; u = inconclusive; x = not tested or not shown. This is a sample that favours compounds with a hit; in the whole collection about 3.3% have one here. Unless noted, calls come from the whole dose curve; as a rule, active = well fitted curve in the direction sought with a large enough effect; inconclusive = small, poorly fitted or top-dose-only effect, or another doubt; inactive = no such curve, though single readings can be large; an effect the other way counts as inactive or inconclusive. % is set by controls: 0 for no effect and ±100 for the full control effect; potency is the fitted concentration of half-maximal effect.

SMILES | Sm TGR inh | RE007 growth inh | LmPK inhibitor | FBPA Giardia inh | TbPYK inhibitor
CCN1C(=O)/C(=C2/C=Cc3cc(C)ccc3N2CC)N(C)C1=S | 9% | -13% | 14µM* | -21% | u
O=C(C1=C[C@H](c2ccccc2)C[C@H](OCc2ccc(CO)cc2)O1)N1CCN(Cc2ccccc2)CC1 | 28µM* | -22% | 6% | -19% | 1%
CCOC(=O)Cn1c(-c2cccs2)cc2cc(Cl)ccc21 | -1% | x | x | x | 6%
COc1ccc(NC(=O)CN(C)CC(=O)NCc2ccc(C)cc2)cc1 | -7% | -17% | x | x | -1%
CSc1ncc(CN2CCc3c([nH]c4ccccc34)C2C(C)(C)C)cn1 (stereo unspecified) | u | 8% | 5% | -4% | 0%
CCCCC(c1nc2ccccc2[nH]1)n1c(-c2ccccc2)nc2cc(C)c(C)cc21 (stereo unspecified) | x | 38% | x | x | -13%
CCOc1ccccc1N1Cc2cc(C)c(C)cc2C1 | u | -15% | -6% | -7% | -3%
COc1cc(C2C(C#N)=C(N)Oc3cc(N(C)C)ccc32)cc2c1OCO2 (stereo unspecified) | 0% | 1% | 5% | -9% | 2%
CC(=O)N(C)c1ccc(NC(=S)NC(=O)/C=C/c2ccco2)cc1 | 28µM* | 10% | -4% | -17% | 6%
O=C(CCl)Nc1ccc(S(=O)(=O)Nc2nccs2)cc1 | 20µM* | -3% | -1% | x | 8%
Cn1c(=O)[nH]c(=O)c2c1nc(N1CCNCC1)n2Cc1ccccc1 | u | -8% | 4% | 4% | 3%
CCCOc1ccc(N2C(=O)CC(NCCc3ccc(S(N)(=O)=O)cc3)C2=O)cc1 (stereo unspecified) | 45µM* | u | 2% | 0% | -6%
Cc1ccc(Oc2ccc(Cl)cc2N)cc1 | 8% | 2% | -2% | -13% | -1%
O=C(NC(c1ccccc1)c1ccsc1)C1CCN(Cc2ccc(Cl)c(Cl)c2)CC1 (stereo unspecified) | x | -9% | x | x | -2%
O=C1COc2cc(S(=O)(=O)NCc3ccco3)c(Cl)cc2N1 | 16µM* | x | x | x | 5%
Cc1ccc(-c2cc(C(=O)O)n[nH]2)s1 | -10% | -21% | -5% | -5% | 4%
Oc1ccc(Cl)cc1C1=NNC(c2cc(Br)cc3c2OCOC3)C1 (stereo unspecified) | 25µM* | 17% | -6% | 5% | -6%
O=C1c2ccccc2N2C(=O)c3ccccc3C2N1Cc1ccco1 (stereo unspecified) | 14µM* | 3% | 3% | 14% | -1%
Cc1ccc(C2Nc3cccc4cccc(c34)N2)s1 | 18µM* | x | -1% | u | -24%
Clc1ccccc1C1Nc2cccc3cccc(c23)N1 | 18µM* | u | -2% | -12% | 5%
Cc1cc(OC(=O)c2ccc(S(=O)(=O)N3CCCC3)cc2)c([N+](=O)[O-])c(=O)[nH]1 | u | 0% | 1% | -6% | -15%
Cc1ccc(C(C(=O)NCc2ccco2)N(Cc2ccco2)C(=O)CNC(=O)c2ccco2)cc1 (stereo unspecified) | 45µM* | -4% | 3% | -3% | -17%
CN1C(=O)/C(=C\c2ccc(Br)s2)C(=O)NC1=S | 3.2µM* | -9% | -10% | 6% | -3%
COC(=O)[C@@]1(Cc2ccccc2)[C@H]2C(=O)N(Cc3ccccc3)C(=O)[C@H]2[C@H]2CN(C)C(=NCc3ccccc3)N21 | x | -12% | x | x | -4%
CCOC(=O)C1(CC2CCCCO2)CCN(Cc2ccccc2-c2ccco2)CC1 (stereo unspecified) | 40µM* | -10% | -2% | -7% | 0%
SMILES | Sm TGR inh | RE007 growth inh | LmPK inhibitor | FBPA Giardia inh | TbPYK inhibitor
COc1ccc(N=C2S/C(=C\c3ccc(N4CCOCC4)o3)C(=O)N2CCc2c[nH]c3ccccc23)cc1 | 13µM* | x | 0% | -12% | x
Oc1cnc2ccccc2c1CN1CCOCC1 | 0% | -2% | -1% | -20% | -3%
N#Cc1cccc(-c2nc3cnc(N4CCOCC4)nc3n(C3CC3)c2=O)c1 | x | x | x | 1% | x
CCCCN(CCCC)C(=O)c1cc(Cl)ccc1[N+](=O)[O-] | -8% | -1% | 4% | -2% | -2%
O=C(NCCN1CCOCC1)c1cc(-c2ccc(Cl)s2)nc2ccccc12 | 4% | -14% | -5% | -18% | 3%
CC(=O)OCC1(C)CN(c2ccccc2)N(C(=O)c2ccc(C(C)(C)C)cc2)C1=O (stereo unspecified) | u | 12% | -6% | -7% | 5%
c1ccc(-c2nc(-c3ccco3)cs2)nc1 | 22µM* | u | -18% | 0% | u
COc1ccccc1Nc1nc(N)nc(CCl)n1 | 28µM* | -3% | -2% | 10% | 5%
COc1cc2c(cc1NC(=O)/C=C/c1ccc([N+](=O)[O-])cc1)oc1ccccc12 | u | 4% | -2% | 6% | 2%
Nc1nonc1-n1nnc(C(=O)N/N=C/c2ccc(Cl)cc2Cl)c1CN1CCCCC1 | -1% | -4% | -4% | -8% | 0%
CCCc1cc(-c2n[nH]c(=S)n2-c2cccc(C)c2)cs1 | x | -1% | u | -1% | u
COc1ccc(C2CC(=O)N3CN(c4ccc(C)c(Cl)c4)CSC3=C2C#N)cc1OC (stereo unspecified) | 50µM* | 7% | 16% | 5µM* | u
O=C(CSCc1ccc([N+](=O)[O-])cc1)NC1CC1 | 1% | 5% | -4% | 6% | 1%
Cc1cc(S(=O)(=O)NCC(c2ccco2)S(=O)(=O)c2ccccc2)ccc1F (stereo unspecified) | u | x | x | x | -1%
O=C(CCSc1nc(-c2ccco2)cc(C(F)(F)F)n1)N1CCCc2ccccc21 | 40µM* | 22% | 2% | 0% | -18%
CC(C)N1CCc2c(sc(NC(=O)c3ccc(S(=O)(=O)N4CCOCC4)cc3)c2C#N)C1 | 45µM* | 11% | -1% | -17% | 0%
Cc1nn(-c2ccccc2)c(C)c1CN | 4% | -8% | 5% | -1% | 1%
CC1(C)CC(=O)C(CC2=C(O)CC(C)(C)CC2=O)=C(O)C1 | 2.8µM* | -17% | 0% | -5% | -26%
O=C1CCCC2=C1C1c3ccccc3C(=O)N1c1ccc(C(=O)c3ccccc3)cc1N2 (stereo unspecified) | 1% | -11% | 4% | -9% | 2%
CCOC(=O)N1CCN(C(=O)C(NC(=O)c2ccc(CC)cc2)C(C)C)CC1 (stereo unspecified) | 6% | -13% | -3% | -13% | 2%
O=C(Nc1cccc(S(=O)(=O)NC2=NCCC2)c1)c1ccc(=O)[nH]c1 | 5.6µM* | 11% | x | x | 7%
CN1CCCN(Cc2nc(-c3cccc(C(F)(F)F)c3)no2)CC1 | 25µM* | -5% | 5% | -24% | 8%
